What all share (assay): HT-SELEX; high values mean tight binding
Holding throughout (conditions): protein: recombinant; vector His6-GST; dsDNA, one strand shown

The target of one experiment is T1, SALL4 ZFC4 WT (HT-SELEX) (Mus musculus, UniProt Q8BX22 870-940).
T1 sequence: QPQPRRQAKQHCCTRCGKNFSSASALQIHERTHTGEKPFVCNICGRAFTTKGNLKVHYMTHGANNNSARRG
The method, boiled down: (§1)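 A 100 µl reaction of 10 mM Tris–HCl pH 7.5, 50 mM NaCl, poly(dI-dC) and DTT held purified recombinant mouse SALL4 zinc finger cluster 4 (residues 870–940, 1 µg) and library DNA (1.5 µg first cycle, 200 ng later) for 10 min at room temperature. Complexes captured on Ni2+ beads were washed, PCR-amplified and reselected for up to 6 cycles, in triplicate, then MiSeq-sequenced and scanned for 6-mers. Binding signal is the read fraction of each canonical k-mer expressed as fold change over the initial random library.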

The target of experiment [1] is T2, SALL4 ZFC4 R900W (HT-SELEX) (Mus musculus, UniProt Q8BX22 870-940, R900W).
T2 sequence: T1 sequence with R31W
In short, it runs like this:
as §1

Experiment [2] concerns the target T3, SALL4 ZFC4 G921D (HT-SELEX) (Mus musculus, UniProt Q8BX22 870-940, G921D).
T3 sequence: T1 sequence with G52D
In short, it runs like this:
as §1

Residue numbers refer to the chain shown, from its start.

Turning to ATAAAA, the binding signal in the experiment with SALL4 ZFC4 WT (HT-SELEX) came out at 3.85 ± 0.323 fold-change vs cycle 0; in experiment [1] it was 2.43 ± 0.199 fold-change vs cycle 0; in experiment [2] it was 2.07 ± 0.279 fold-change vs cycle 0.

As for ATCTCG, the binding signal with SALL4 ZFC4 WT (HT-SELEX) stood at 0.777 ± 0.0506 fold-change vs cycle 0; in experiment [1], 0.837 ± 0.0514 fold-change vs cycle 0; in experiment [2], 0.933 ± 0.0422 fold-change vs cycle 0.

Consider AAAGGT, for which the binding signal with SALL4 ZFC4 WT (HT-SELEX) was 1.26 ± 0.075 fold-change vs cycle 0; in experiment [1], 1.41 ± 0.06 fold-change vs cycle 0; in experiment [2], 1.29 ± 0.0787 fold-change vs cycle 0.

AAGTGC: the results for the binding signal (with SALL4 ZFC4 WT (HT-SELEX); in experiment [1]; in experiment [2]) were 0.551 ± 0.0359 fold-change vs cycle 0, 0.63 ± 0.00993 fold-change vs cycle 0 and 0.76 ± 0.0221 fold-change vs cycle 0, respectively.

Consider AACCGG, for which the binding signal stood at 0.336 ± 0.0219 fold-change vs cycle 0 in the experiment with SALL4 ZFC4 WT (HT-SELEX), 0.391 ± 0.0169 fold-change vs cycle 0 in experiment [1] and 0.498 ± 0.0509 fold-change vs cycle 0 in experiment [2].

With GCAACA, the results for the binding signal (with SALL4 ZFC4 WT (HT-SELEX); in experiment [1]; in experiment [2]) were 0.54 ± 0.0464 fold-change vs cycle 0, 0.629 ± 0.0238 fold-change vs cycle 0 and 0.72 ± 0.0281 fold-change vs cycle 0, respectively.

In the case of AGTCCA, the binding signal came out at 0.746 ± 0.0239 fold-change vs cycle 0 with SALL4 ZFC4 WT (HT-SELEX), 0.878 ± 0.0374 fold-change vs cycle 0 in experiment [1] and 0.929 ± 0.0398 fold-change vs cycle 0 in experiment [2].

As for CATTAC, the binding signal with SALL4 ZFC4 WT (HT-SELEX) was 1.43 ± 0.0799 fold-change vs cycle 0; in experiment [1], 1.52 ± 0.113 fold-change vs cycle 0; in experiment [2], 1.41 ± 0.113 fold-change vs cycle 0.

In the case of ATCCCG, the binding signal with SALL4 ZFC4 WT (HT-SELEX) was 0.428 ± 0.0246 fold-change vs cycle 0; in experiment [1], 0.4832 ± 0.00274 fold-change vs cycle 0; in experiment [2], 0.574 ± 0.0423 fold-change vs cycle 0.

With ACTACC, the binding signal with SALL4 ZFC4 WT (HT-SELEX) stood at 0.799 ± 0.0371 fold-change vs cycle 0; in experiment [1] it was 0.948 ± 0.0381 fold-change vs cycle 0; in experiment [2] it was 0.968 ± 0.0334 fold-change vs cycle 0.

TATGCA: the binding signal in the experiment with SALL4 ZFC4 WT (HT-SELEX) amounted to 1.19 ± 0.0704 fold-change vs cycle 0; in experiment [1], 1.16 ± 0.0312 fold-change vs cycle 0; in experiment [2] it was 1.15 ± 0.0173 fold-change vs cycle 0.

For AAACGG, the binding signal in the experiment with SALL4 ZFC4 WT (HT-SELEX) was determined as 0.53 ± 0.0454 fold-change vs cycle 0; in experiment [1], 0.652 ± 0.023 fold-change vs cycle 0; in experiment [2] it was 0.713 ± 0.0232 fold-change vs cycle 0.

As for AGCAGA, the binding signal with SALL4 ZFC4 WT (HT-SELEX) stood at 0.694 ± 0.0089 fold-change vs cycle 0; in experiment [1], 0.815 ± 0.0131 fold-change vs cycle 0; in experiment [2], 0.857 ± 0.0135 fold-change vs cycle 0.

In the case of TACCTA, the binding signal is 1.35 ± 0.0562 fold-change vs cycle 0 in the experiment with SALL4 ZFC4 WT (HT-SELEX), 1.48 ± 0.0891 fold-change vs cycle 0 in experiment [1] and 1.42 ± 0.0965 fold-change vs cycle 0 in experiment [2].

As for AAGACG, the binding signal is 0.635 ± 0.0182 fold-change vs cycle 0 in the experiment with SALL4 ZFC4 WT (HT-SELEX), 0.735 ± 0.023 fold-change vs cycle 0 in experiment [1] and 0.815 ± 0.0404 fold-change vs cycle 0 in experiment [2].

As for AGCTGG, the binding signal stood at 0.346 ± 0.0084 fold-change vs cycle 0 with SALL4 ZFC4 WT (HT-SELEX), 0.411 ± 0.0182 fold-change vs cycle 0 in experiment [1] and 0.522 ± 0.0592 fold-change vs cycle 0 in experiment [2].

Take AAAGAG: the binding signal came out at 1.26 ± 0.0407 fold-change vs cycle 0 with SALL4 ZFC4 WT (HT-SELEX), 1.46 ± 0.0773 fold-change vs cycle 0 in experiment [1] and 1.33 ± 0.0951 fold-change vs cycle 0 in experiment [2].

Consider ACACTG, for which the binding signal with SALL4 ZFC4 WT (HT-SELEX) is 0.743 ± 0.0572 fold-change vs cycle 0; in experiment [1], 0.877 ± 0.0574 fold-change vs cycle 0; in experiment [2], 0.908 ± 0.0148 fold-change vs cycle 0.

Take GAGACA: the binding signal in the experiment with SALL4 ZFC4 WT (HT-SELEX) was determined as 0.735 ± 0.0463 fold-change vs cycle 0; in experiment [1], 0.867 ± 0.0277 fold-change vs cycle 0; in experiment [2] it was 0.933 ± 0.0384 fold-change vs cycle 0.

AAACGT: the binding signal with SALL4 ZFC4 WT (HT-SELEX) is 1.02 ± 0.0198 fold-change vs cycle 0; in experiment [1], 1.17 ± 0.0143 fold-change vs cycle 0; in experiment [2], 1.14 ± 0.0434 fold-change vs cycle 0.

On to CTTCAA, for which the figures for the binding signal (with SALL4 ZFC4 WT (HT-SELEX); in experiment [1]; in experiment [2]) were 1.25 ± 0.0505 fold-change vs cycle 0, 1.41 ± 0.0826 fold-change vs cycle 0 and 1.33 ± 0.122 fold-change vs cycle 0, respectively.

CGTAGA: the binding signal amounted to 0.623 ± 0.00876 fold-change vs cycle 0 in the experiment with SALL4 ZFC4 WT (HT-SELEX), 0.7054 ± 0.00296 fold-change vs cycle 0 in experiment [1] and 0.786 ± 0.024 fold-change vs cycle 0 in experiment [2].

In the case of CCTTAG, the results for the binding signal (with SALL4 ZFC4 WT (HT-SELEX); in experiment [1]; in experiment [2]) were 0.925 ± 0.0277 fold-change vs cycle 0, 1.06 ± 0.0431 fold-change vs cycle 0 and 1.04 ± 0.0492 fold-change vs cycle 0, respectively.

For the sequence CGTTCA, the binding signal came to 0.712 ± 0.0321 fold-change vs cycle 0 with SALL4 ZFC4 WT (HT-SELEX), 0.811 ± 0.0256 fold-change vs cycle 0 in experiment [1] and 0.871 ± 0.0211 fold-change vs cycle 0 in experiment [2].

As to AACAGG, the binding signal in the experiment with SALL4 ZFC4 WT (HT-SELEX) turned out to be 0.801 ± 0.0521 fold-change vs cycle 0; in experiment [1] it was 0.937 ± 0.0272 fold-change vs cycle 0; in experiment [2] it was 0.942 ± 0.0148 fold-change vs cycle 0.

Consider GAGTCA, for which the binding signal was found to be 0.822 ± 0.0312 fold-change vs cycle 0 with SALL4 ZFC4 WT (HT-SELEX), 0.955 ± 0.0308 fold-change vs cycle 0 in experiment [1] and 0.993 ± 0.0145 fold-change vs cycle 0 in experiment [2].

AAACAT: the binding signal turned out to be 1.93 ± 0.14 fold-change vs cycle 0 with SALL4 ZFC4 WT (HT-SELEX), 1.88 ± 0.0797 fold-change vs cycle 0 in experiment [1] and 1.72 ± 0.14 fold-change vs cycle 0 in experiment [2].

For GGCTAA, the binding signal in the experiment with SALL4 ZFC4 WT (HT-SELEX) was found to be 0.523 ± 0.0366 fold-change vs cycle 0; in experiment [1], 0.619 ± 0.0212 fold-change vs cycle 0; in experiment [2], 0.728 ± 0.0327 fold-change vs cycle 0.

With GAGTGC, the figures for the binding signal (with SALL4 ZFC4 WT (HT-SELEX); in experiment [1]; in experiment [2]) were 0.332 ± 0.0145 fold-change vs cycle 0, 0.398 ± 0.019 fold-change vs cycle 0 and 0.554 ± 0.055 fold-change vs cycle 0, respectively.

For the sequence CGTGAG, the binding signal with SALL4 ZFC4 WT (HT-SELEX) worked out at 0.437 ± 0.0456 fold-change vs cycle 0; in experiment [1], 0.501 ± 0.006 fold-change vs cycle 0; in experiment [2] it was 0.607 ± 0.0306 fold-change vs cycle 0.

For the origin of these results see article PMC9838217, “Structure of SALL4 zinc finger domain reveals link between AT-rich DNA binding and Okihiro syndrome”.
